# Bioassay records from PubChem.
# Mtb bLac sens: beta-lactam sensitization of Mtb H37Rv. 330,000 compounds, 0.27% hits. inhibition, % at 25 µM. AID 434955. M. tuberculosis H37Rv growth with meropenem, percent inhibition; call rule not given here;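 further: growth measured after seven days incubation then overnight dye step; 0% = bacteria only wells and 100% = bacteria with antibiotic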
# Mtb UGM inh: Mtb UDP-galactopyranose mutase inhibition. purified UGM, fluorescence polarization probe displacement. 320,000 compounds, 0.06% hits. inhibition, % at 10 µM. P9WIQ1; in the data active means inhibition above about 10%, passing the limit was not always enough
# VHR inh abs: blocks human VHR1 dual specificity phosphatase. P51452. recombinant VHR phosphatase, pNPP absorbance. inhibition, % at 13.3 µM. 290,000 compounds, 0.52% hits. AID 1654; in the data active means inhibition above about 50%
# Target sequence (P51452 whole entry, looked up): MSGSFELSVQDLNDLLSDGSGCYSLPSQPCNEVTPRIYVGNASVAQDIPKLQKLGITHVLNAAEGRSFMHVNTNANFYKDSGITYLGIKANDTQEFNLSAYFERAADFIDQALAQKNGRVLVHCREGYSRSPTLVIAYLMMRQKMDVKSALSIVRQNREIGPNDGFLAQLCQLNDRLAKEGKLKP
# Rv3671c inh: inhibitors of M. tuberculosis serine protease Rv3671c. 320,000 compounds, 0.048% hits. P9WHR9. AID 2606. inhibition, % at 5.96 µM; in the data active means inhibition above about 38%;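 further: extracellular domain of Rv3671c used as enzyme; 0% = enzyme with DMSO and 100% = no enzyme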
# Target sequence (P9WHR9 whole entry, looked up, the tested form may be a part): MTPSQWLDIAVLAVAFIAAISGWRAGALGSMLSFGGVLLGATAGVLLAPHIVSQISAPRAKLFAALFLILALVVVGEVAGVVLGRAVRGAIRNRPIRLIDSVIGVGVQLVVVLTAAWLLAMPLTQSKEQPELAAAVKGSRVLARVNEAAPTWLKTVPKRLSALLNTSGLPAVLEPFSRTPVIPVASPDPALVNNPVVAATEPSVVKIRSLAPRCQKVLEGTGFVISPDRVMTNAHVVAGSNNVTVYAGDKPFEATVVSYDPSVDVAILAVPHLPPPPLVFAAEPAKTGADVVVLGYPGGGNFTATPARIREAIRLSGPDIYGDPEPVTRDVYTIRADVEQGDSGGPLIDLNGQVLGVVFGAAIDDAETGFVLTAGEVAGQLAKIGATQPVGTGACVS
# Mtb hypoxia inh: inhibitors of hypoxia-regulated fluorescent reporter in Mycobacterium tuberculosis | fluorescence inhibition, % (concentration not given with the values) | M. tuberculosis hypoxia-regulated fluorescent reporter, fluorescence | AID 1159583 | 300,000 compounds, 0.1% hits; in the data active means fluorescence inhibition mostly above about 23%, no sharp cut-off; inactive means mostly below about 17%
# * marks the source's active call; other numbers are inactive results; ? = inconclusive; / = not tested or not shown. An excerpt weighted towards active compounds, which were near 0.59% of everything screened.
SMILES,Mtb bLac sens,Mtb UGM inh,VHR inh abs,Rv3671c inh,Mtb hypoxia inh
O=C(O)C(C(=O)O)=C1C2CC3CC(C2)CC1C3,2,2,12,7,9
Cc1ccc(C(=O)N2CCN(Cc3ccccc3)CC2)o1,0,-1,8,2,/
Cc1ccc(NCc2nnc(SCC(N)=O)n2CC2CCCO2)c(C)c1 (stereo unspecified),1,2,53*,-13,4
O=C(CCC(=O)N1CCc2ccccc2C1)N1CCN(S(=O)(=O)c2ccccc2)CC1,-4,2,33,-5,2
CCCCCCN1C=CC=C/C1=C\C=C(C#N)C#N,19,16*,1,2,0
O=C(COC(=O)c1ccc2c(c1)OCCO2)Nc1ccc(F)cc1,/,/,/,/,-14
COc1cc(NC(=O)CN2CCN(c3ccccc3O)CC2)c(C)cc1[N+](=O)[O-],-9,0,-4,1,7
Cc1ccc2nc(-c3cccnc3)cc(C(=O)Nc3ccc(F)cc3C)c2c1,7,0,53*,-3,5
O=C(NC1CCCCC1)C1CCCN1S(=O)(=O)c1ccc(Cl)cc1 (stereo unspecified),3,3,53*,1,13
CCOC(=O)N1CCN(S(=O)(=O)c2ccc(NC(C)=O)cc2)CC1,-4,1,52*,4,15
CCN1CCN(CCCNC(=O)c2cc3cc4ccc(OC)cc4nc3o2)CC1,1,-1,55*,-3,/
Cc1ccc(-c2nn3c(C)nnc3c3ccccc23)cc1S(=O)(=O)NCCN1CCOCC1,-7,-4,52*,11,5
O=C(c1cc(COc2ccc3ncccc3c2)on1)N1CCC[C@H]1CO,3,4,53*,4,13
N#Cc1c2ccccc2nc2ccccc12,95,-7,31,1,62*
COc1ccc(-c2cn3c(C)c(C(=O)N4CCN(c5ccccc5F)CC4)sc3n2)cc1,55,4,29,-4,-3
CC1CCCCN1S(=O)(=O)c1ccc(C(=O)Nc2ccccc2-c2nc3ccccc3[nH]2)cc1 (stereo unspecified),?,2,23,-133,4
COc1cc(/C=N/NC(=O)c2cc[n+]([O-])cc2)cc(OC)c1OC,-8,2,56*,0,/
O=C(c1cc2cc(Br)ccc2[nH]1)N1CCc2ccccc21,4,-1,27,/,5
CC1=Nc2ccccc2/C1=C\c1nc(-c2ccc(C(F)(F)F)cc2)oc1O,99,12*,23,5,6
COc1ccc(-c2noc(CNS(=O)(=O)c3ccccc3)n2)cc1,-16,1,37,-6,4
O=C(Cn1c(/C=C/c2ccccc2)nc2ccccc21)Nc1ccc(F)cc1,-2,2,51*,-20,16
CCCCCc1c(C)nc(N2CCc3ccccc32)[nH]c1=O,/,/,53*,/,-2
COc1ccc(C2C3=C(CC(C)(C)CC3=O)Oc3ncn(Cc4ccccc4)c(=N)c32)cc1 (stereo unspecified),12,2,55*,-3,1
O=C(NCCS(=O)(=O)N1CCN(c2cccc(Cl)c2)CC1)C1CC1,1,0,/,-8,5
O=C(COC(=O)c1ccc(Cl)cc1)NC(=O)NC1CCCC1,/,/,/,/,8
SMILES,Mtb bLac sens,Mtb UGM inh,VHR inh abs,Rv3671c inh,Mtb hypoxia inh
COC(=O)[C@@H](Cc1c[nH]c2ccccc12)NC(=O)c1ccc2c(c1)OCO2,-7,1,53*,3,-18
O=C(NCc1ccc(F)cc1)c1ccc(S(=O)(=O)N2CCCCC2)cc1,-3,-2,/,-1,8
COC(=O)c1sccc1NC(=S)N1C(C)CCCC1C (stereo unspecified),-4,2,51*,-1,-4
CCC(/C=C1\Sc2ccc(OC)cc2N1CC)=C\c1sc2ccc(OC)cc2[n+]1CCCS(=O)(=O)[O-],9,1,7,-419,68*
OC(COCC(F)(F)C(F)(F)C(F)(F)C(F)F)Cn1c2ccc(Cl)cc2c2cc(Cl)ccc21 (stereo unspecified),100,2,24,-87,/
COc1ccccc1NS(=O)(=O)c1cc(N)ccc1N1CCCC1,1,23*,/,3,11
O=C(Cn1nc(-c2ccc(Cl)cc2)ccc1=O)NCC1COCCO1 (stereo unspecified),-6,0,52*,0,0
COc1ccc(S(=O)(=O)NCc2ccco2)cc1C(=O)N1CCOCC1,3,-2,26,-4,-7
CC(=O)c1ccc(N2Cc3ccccc3C2=NC(=O)Nc2ccccc2)cc1,/,/,/,/,7
COC(=O)CCC(=O)NC1CC(C)(C)Cc2c1cnn2-c1ccccc1 (stereo unspecified),-1,0,57*,/,1
COC(=O)c1c(NC(=O)CN2C(=O)C(=O)N(C(C)C)C2=O)sc(C)c1C,1,0,/,-2,8
CC1Oc2cc3c(-c4c(O)cc(O)c5c(O)c6c(cc45)OC(C)C(C)C6=O)c(O)cc(O)c3c(O)c2C(=O)C1C (stereo unspecified),6,1,13,40*,/
N=c1c2c(ncn1CCN1CCOCC1)Oc1ccc3ccccc3c1C2c1ccccc1 (stereo unspecified),9,-1,55*,-7,11
Cc1ccc(O)c(C(=O)c2cc(C(=O)NCCC(C)C)c(=O)n(CCC(C)C)c2)c1,5,-1,0,-4,-5
CCn1nc([N+](=O)[O-])c(C(C#N)c2nc3ccccc3n2C)c(Cl)c1=O (stereo unspecified),1,4,-10,-3,12
O=C(COC(=O)Cc1ccc(Cl)cc1)NCc1cccs1,7,0,/,6,29*
CC1CCN(CCCNC(=O)C2CCC(CNS(=O)(=O)c3cccc4nsnc34)CC2)CC1 (stereo unspecified),-3,3,51*,-3,-4
CC(=O)NCC(=O)NC1CC(C)(C)Cc2c1cnn2-c1ccccc1 (stereo unspecified),-1,-2,12,-5,-3
O=C(COc1ccccc1)NNC(=S)NC(=O)c1ccccc1,66,-1,26,-1,3
CCC1=Nc2cc(C(=O)NCCN3CCCC3)ccc2Sc2ccccc21,-2,-1,58*,-2,6
O=C1CC[C@@H](CN(Cc2ccccc2)Cc2cn[nH]c2-c2cc3ccccc3o2)N1,4,0,26,4,/
COc1ccccc1CNC(=O)C1Cc2cc(S(=O)(=O)N3CCCC3)ccc2N1C(C)=O (stereo unspecified),-7,1,8,-2,-6
Cc1nc(C)c(-c2csc(Nc3ccc(N)cc3)n2)s1,-6,3,57*,9,6
CCN(CC)c1ccc(NC(=O)OC)cc1,65,-2,20,0,19
Cc1ccc(CSc2ccc(-c3ccco3)nn2)cc1,2,1,53*,-1,-5
COc1ccc(CCN2CC(C(=O)N(C)Cc3ccccc3OC)CCC2=O)cc1 (stereo unspecified),2,-3,53*,-5,-4
O=C(Oc1c(CN2CCOCC2)cc(Cl)c2cccnc12)c1ccccc1Cl,91,3,13,4,5
CCOc1ccc(S(=O)(=O)N2CCN(c3ccccn3)CC2)cc1,0,0,56*,0,2
Cc1ccc(S(=O)(=O)N2CCOCC2)cc1C(=O)OCC(=O)NC1CC1,-7,2,/,-9,33*
